# Data: PubChem BioAssay AID651871 (Sanford-Burnham Center for Chemical Genomics, 2012)
# System: HL-1
# Test: cardiomyocyte survival under oxidative or metabolic stress – cell-based, panel, H9c2 and HL-1, ATP luminescence, set 2, SAR follow-up (AID 651871);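 note: cells exposed to stressor for 2 h before ATP readout; reference of the scale not given here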
# Details: H9c2/HL-1 cardiomyocytes, 2-deoxyglucose stress, with 2-deoxyglucose, run 3, at 19.8 µM (top of the series)
smiles,measurement,value
COc1ccc2c(c1OC)C(=O)N1c3ccccc3C(=O)N(Cc3cccc(Cl)c3Cl)C21 (stereo unspecified),activity (protection/inhibition),22.5%
